Screening data (PubChem BioAssay)
An excerpt weighted towards active compounds, which were near 3% of everything screened.
TRAIL sens C8: viability loss with TRAIL in NB7+C8 cells, primary screen, TRAIL sensitizer project, cell-based, ATPlite luminescence; actives 1% (n = 360,000); inhibition (viability loss, TRAIL sensitization), % at 10 µM;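 active means compounds causing at least 50% loss of cell viability in the single-dose screen, relative to plate controls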
SENP8 block-1: human SENP8 protease inhibitors, primary screen, biochemical, fluorescence, Nedd8 protein substrate, uHTS. Sentrin-specific protease 8 (Homo sapiens), Q96LD8. inhibition, % at 20 µM. recombinant SENP8. actives 0.64% (n = 360,000); in the data active means inhibition mostly above about 40%, no sharp cut-off; inactive means mostly below about 27%
SENP6 inh: SENP6 protease inhibitors, primary screen, biochemical, luminescence, uHTS | actives 1.8% (n = 330,000) | inhibition, % at 10 µM | Sentrin-specific protease 6 (Homo sapiens), Q9GZR1 | Recombinant SENP6 catalytic domain, aminoluciferin luminescence | AID 2599, 2010;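 active means inhibition above about 50% at the single tested dose, limit read from the data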;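 further: plate controls were DMSO wells with enzyme for no effect and DMSO wells lacking enzyme for full effect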
Target sequence (Q9GZR1 628-1112 limits assumed): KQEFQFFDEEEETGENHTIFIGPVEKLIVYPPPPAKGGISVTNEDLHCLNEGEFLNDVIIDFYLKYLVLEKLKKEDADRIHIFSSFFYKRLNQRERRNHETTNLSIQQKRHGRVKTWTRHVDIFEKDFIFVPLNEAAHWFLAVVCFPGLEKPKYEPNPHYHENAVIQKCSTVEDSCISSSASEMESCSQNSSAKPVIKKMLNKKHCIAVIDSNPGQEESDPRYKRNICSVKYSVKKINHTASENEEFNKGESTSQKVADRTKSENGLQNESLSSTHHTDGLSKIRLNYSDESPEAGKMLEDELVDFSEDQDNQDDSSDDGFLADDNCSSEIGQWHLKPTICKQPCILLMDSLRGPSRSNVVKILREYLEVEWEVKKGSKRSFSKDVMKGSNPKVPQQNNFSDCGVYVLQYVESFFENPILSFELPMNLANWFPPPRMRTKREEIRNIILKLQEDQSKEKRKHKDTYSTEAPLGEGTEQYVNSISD
PPC-1+TRAIL kill: compounds killing PPC-1 cancer cells with TRAIL present, primary screen, TRAIL potentiator project, ATPLite luminescence, uHTS; PPC-1 cells + TRAIL, ATPLite viability luminescence; cell killing (% activity), % at 4 µM or 5 µM; actives 0.41% (n = 220,000); AID 1443, 2008;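 active means cell killing above 50% in the first pass at 4 µM, then a duplicate retest at 5 µM averaging 50% or more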;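 further: plate controls were cells with TRAIL plus DMSO for no effect and medium-only wells lacking cells for full effect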
SENP8 block-2: SENP8 protease inhibitors, primary screen, biochemical, luminescence; Sentrin-specific protease 8 (Homo sapiens), Q96LD8; purified SENP8, Z-RLRGG-aminoluciferin cleavage; inhibition, % at 10 µM; actives 1.2% (n = 330,000); AID 2540, 2010; in the data active means inhibition above about 50%
SENP7 block: SENP7 protease inhibitors, primary screen, biochemical, luminescence, uHTS | Sentrin-specific protease 7 (Homo sapiens), Q9BQF6 | recombinant SENP7, Z-RLRGG-aminoluciferin luminescence, 40 min | inhibition, % at 5 µM | actives 1.5% (n = 330,000) | AID 434973, 2010;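 active means inhibition above about 50% at the single test dose, limit read from the data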;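 further: plate controls were DMSO with enzyme for no effect and no enzyme buffer wells for full effect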
The depositor's hits bear a star; i = inactive; . = no result shown.

SMILES	TRAIL sens C8	SENP8 block-1	SENP6 inh	PPC-1+TRAIL kill	SENP8 block-2	SENP7 block
O=C(/C=C/Nc1ccccc1O)c1ccco1	10.5	-36.8	88.8*	0.3	77.1*	85.2*
Cn1c(N)c(C(=O)COC(=O)c2cc(S(=O)(=O)N3CCOCC3)ccc2F)c(=O)n(C)c1=O	63.8*	-2.9	-15.2	.	7.4	5.5
COc1cccc(/C=N/NC(=O)c2ccc([N+](=O)[O-])cc2Cl)c1O	54.9*	3.7	-7.3	11.6	-2.9	-0.7
CCN(CC)S(=O)(=O)c1cc([N+](=O)[O-])ccc1N=Nc1c(O)[nH]c2ccccc12	36.1	42.9*	.	-5.8	.	.
Cc1ccn2cc(-c3cccc(NC(=O)CCC(=O)O)c3)nc2c1	58.8*	-293.1	4.3	.	-1.0	4.1
CCOc1cc2c(C#N)c(N3CCCC3)nc(N)c2c(N)n1	-7.0	-269.5	33.5	.	3.1	26.4
COc1ccc(NS(=O)(=O)c2cc(N=Nc3c(O)[nH]c(=O)[nH]c3=O)ccc2OC)cc1Br	2.0	30.1	.	.	.	.
O=C1N=NC(=O)N1c1ccccc1	1.4	10.8	-0.7	.	2.5	-1.1
COc1cccc2c1CCc1c-2nc2ccccc2c1C(=O)O	67.7*	-37.5	-3.5	.	-11.4	-6.1
COCCn1c(N)c(N(Cc2ccccc2)C(=O)CSCC(=O)Nc2ccc(C)cc2)c(=O)[nH]c1=O	-8.5	4.0	-18.1	.	12.4	2.9
Cc1[nH]n(-c2ccccc2)c(=O)c1N=Nc1nccs1	14.0	56.0*	39.6	-0.6	14.8	35.2
CC(=O)c1c(C)[nH]c(C(=O)Nc2ccccn2)c1C	51.2*	-11.1	-2.6	.	-10.9	-0.2
COC(=O)c1ccc(CCc2cc(O)c(Br)cc2O)cc1	48.9*	12.0	.	.	.	.
Cc1nc(-c2ccc(Br)cc2)ccc1C(=O)O	-8.6	14.0	74.6*	29.9	30.0	20.3
CCOC(=O)C1CCN(C(=O)C2c3ccccc3C(=O)N(C)C2c2ccc(OC)cc2)CC1 (centres undefined)	53.7*	18.4	0.7	27.2	-0.5	-7.1
Cc1ccc(N=Cc2c(O)n(-c3cc(Cl)ccc3N3CCOCC3)c(=O)c3ccccc23)cc1C	1.1	4.9	5.6	-1.8	0.5	-1.9
CCC1=Nc2cc(C(=O)NCCN3CCOCC3)ccc2Sc2ccc(Br)cc21	12.0	11.7	2.8	.	5.4	-4.2
CCCc1ccc(-c2cc(C(=O)N3CCN(c4ccccn4)CC3)c3ccccc3n2)cc1	91.4*	-0.1	1.7	.	-3.3	-0.7
COc1ccc(Nc2nc(N)c([N+](=O)[O-])c(N3CCOCC3)n2)cc1	7.1	22.9	-14.2	19.5	-6.8	8.3
Cc1cc(C)c(C)c(S(=O)(=O)N2CCN(c3ncnc4ccccc34)CC2)c1C	54.8*	-222.0	-4.0	.	-2.6	7.2
O=C(Cn1cnc([N+](=O)[O-])n1)NC1CC1	2.9	13.4	-31.0	22.3	-4.0	2.2
CC(=O)c1cccc(NC(=O)c2cc3ccccn3n2)c1	-6.4	9.1	18.9	40.0	-0.5	6.6
COc1ccc(C(=O)COc2ccc(F)cc2)c(O)c1	-3.1	11.0	28.9	9.1	-1.7	16.3
C/C(=N\NC(=O)c1ccc(O)cc1)c1cccc(NC(=O)c2ccc(Cl)cc2)c1	65.8*	6.9	-25.5	.	-12.0	-5.9
Cc1nc2c(ccc3nc(NC(=O)c4ccc5c(c4)OCCO5)sc32)s1	79.8*	-287.0	8.3	46.5	-0.7	15.7
SMILES	TRAIL sens C8	SENP8 block-1	SENP6 inh	PPC-1+TRAIL kill	SENP8 block-2	SENP7 block
COC(=O)C12OCC34C(CC5C(C)=C(O)C(=O)CC5(C)C3C(O)C1O)OC(=O)C(OC(=O)C=C(C)C)C24 (centres undefined)	64.9*	13.8	.	.	.	.
CC(=O)c1sc(NC(=O)c2ccc(C(C)(C)C)cc2)nc1C	54.8*	-31.8	-15.1	26.9	-19.4	-1.1
CC(C)N(CCNC(=O)c1oc(=O)c2ccccc2c1-c1ccccc1)Cc1ccco1	6.2	18.0	-5.0	17.2	-11.9	-1.2
O=C1NCCCC2c3cc(O)c4ccccc4c3OC12N1CCCCC1 (centres undefined)	.	.	71.1*	9.7	62.8*	35.9
Cc1ccc2nc(-c3ccc(NC(=O)CCN4C(=O)c5ccccc5C4=O)cc3)sc2c1	82.5*	-377.2	74.0*	32.0	50.6*	-3.7
O=C(Nc1ccc(CN2CCCCC2)cc1)Nc1ccccc1Cl	10.9	17.5	2.3	5.7	-8.9	8.8
O=S1(=O)CC(N2CCC(Cc3ccccc3)CC2)CN1C1CCCCC1 (centres undefined)	-6.6	12.4	.	.	.	.
CN1CCS/C1=C\C=C1/SC(=S)N(CC(=O)O)C1=O	7.8	22.7	.	0.0	.	.
CCOc1cc(/C=N/O)cc(Br)c1OCC	9.4	30.8	-3.9	35.4	6.7	6.0
O=c1ccn([C@@H]2O[C@H](CNCC3=Cc4cc(O)ccc4OC3)[C@@H](O)[C@H]2O)c(=O)[nH]1	-6.3	12.5	.	.	.	.
COC(=O)CC1OCC=C2CN3CCC45C6=CC(=O)C(=O)C([N+](=O)[O-])=C6NC4C1C2CC35 (centres undefined)	2.1	109.6*	.	.	.	.
CCCCCC(=O)N1C[C@@H](n2cc(-c3ccc(F)cc3)nn2)[C@H](O)C[C@@H]1c1ccc(OC)cc1	-4.0	13.3	.	.	.	.
COC(=O)c1c(NC(=O)c2ccc(C)o2)sc2c1CCCCC2	11.3	-294.2	-19.5	26.4	-12.3	-4.0
CN(C)C(CNC(=O)c1ccccc1OCc1ccc(Cl)cc1)c1ccco1 (centres undefined)	-7.9	5.0	2.2	.	7.4	-2.7
Cc1cccc(OC(=O)Nc2ccc(C(=O)O)c(O)c2)c1	4.4	-25.7	.	.	.	.
COc1ccc(S(=O)(=O)/N=C2\C=C(Nc3ccc(O)cc3)C(=O)c3ccccc32)cc1	96.3*	90.0*	93.5*	.	94.6*	86.6*
Cc1nc(NC(=O)c2ccc(F)cc2)sc1C(=O)Nc1ccc2c(c1)CCC2	3.3	-14.6	3.8	27.5	-12.9	45.1
CCCSc1ccc(C(=O)Nc2ccc(Cl)cc2)cn1	8.4	7.1	5.1	11.7	3.1	11.6
O=C(Oc1c(CN2CCOCC2)cc(Cl)c2cccnc12)c1ccccc1Cl	54.4*	13.5	13.5	10.0	4.1	-0.8
CC(=O)Nc1ccc(NC(=O)C(C)OC(=O)C23CC4CC(CC(Cl)(C4)C2)C3)cc1 (centres undefined)	5.5	-0.6	-11.3	.	3.6	5.1
Cc1ccc(C)c(OCCC(=O)Nc2cccc(S(=O)(=O)N3CCCCC3)c2)c1	4.2	7.4	-18.7	.	-9.4	-10.8
